Casp7 inh – allosteric or competitive inhibitors of human caspase-7. recombinant caspase-7, Ac-DEVD-AFC fluorescence rate. Potency, µM (doses to about 57.5 µM), hits mostly inhibitors. 75,000 tested, 0.02% active. AID 889; active = well fitted inhibition curve with a large enough effect in the main read-out, with a control signal flat, not every such curve was filed as active; inconclusive = small, poorly fitted or top-dose-only effect, or a change in a side signal
Casp1 inh – caspase-1 (human) inhibition, allosteric or competitive | 75,000 tested, 0.03% active | Potency, µM (highest dose often 57.5 µM), most hits filed as inhibitors | AID 900 | Caspase-1 enzyme, Ac-WEHD-AFC fluorogenic rate
Target sequence (P29466 120-297 limits assumed): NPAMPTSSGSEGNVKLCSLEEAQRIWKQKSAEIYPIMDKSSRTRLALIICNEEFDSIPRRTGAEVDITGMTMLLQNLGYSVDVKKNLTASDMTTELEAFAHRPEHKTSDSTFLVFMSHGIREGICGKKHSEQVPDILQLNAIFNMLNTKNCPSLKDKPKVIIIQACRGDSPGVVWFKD
Target sequence (P29466 317-404 limits assumed): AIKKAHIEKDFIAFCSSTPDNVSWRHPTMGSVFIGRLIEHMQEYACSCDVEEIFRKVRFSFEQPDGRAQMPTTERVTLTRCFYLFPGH
Tau fil binding – binds recombinant human tau filaments. AID 596. Potency, µM (top dose mostly 57.1 µM). 71,000 tested, 2% active. recombinant tau filaments, thioflavin S fluorescence, 15 h; filaments grown with octadecylsulfate alongside compound. P10636;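 also: actives lower thioflavin S fluorescence by blocking filaments or displacing dye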
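ThS-based fibril read: tau 1 uM final, inducer ODS 30 uM final, 37 C for 15 h, ex 450/em 510 nm.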
DNA Pol III inh – inhibitors of bacterial DNA polymerase III holoenzyme; reconstituted DNA polymerase III holoenzyme replication, biochemical; Potency, µM (doses to about 57.1 µM); 71,000 tested, 0.25% active
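Reconstituted *E. coli* holoenzyme (0.35 nM Pol III, 1 nM beta, 154 nM SSB, 2 nM primase) was preincubated with compound for 15 min at RT. Synthesis on 1.4 nM ssM13Gori ran 35 min, then was stopped with PicoGreen/EDTA and read as dsDNA fluorescence.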
15-hLO inh – blocks human 15-lipoxygenase activity | 74,000 tested, 1.4% active | AID 887 | Potency, µM (doses to about 57.1 µM), most hits filed as inhibitors | purified 15hLO-1, xylenol orange hydroperoxide absorbance | P16050; also: nearly all actives have a fitted effect of over 55% in size
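Hydroperoxide formed from arachidonic acid (50 uM) by purified human 15hLO-1 (40 nM) oxidizes ferrous iron, and the ferric-xylenol orange complex is read at 573 versus 405 nm. Compounds were preincubated 15 min; reaction ran 6 min at room temperature.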
Numbers stand for hits; ! = not confirmed by another sample; [ ] = dose if it differs, or a comment. The list is not random: actives were taken first. Their share in the collection is about 3.2%. Unless noted, calls follow the shape of the dose curve; as a rule, active = well fitted curve in the direction sought with a large enough effect; inconclusive = small, poorly fitted or top-dose-only effect, or another doubt; inactive = no such curve, though single readings can be large; an effect the other way counts as inactive or inconclusive.

Results for COc1ccc(O)c(-c2c(-c3ccc(Cl)cc3)n[nH]c2C)c1 ?
Casp7 inh: inactive; Casp1 inh: inactive; Tau fil binding: inactive; DNA Pol III inh: inactive; 15-hLO inh: 25.1µM

What do the screens show for `COC(=O)[C@@]1(Cc2ccccc2)[C@H]2c3cc(C(=O)N4CCCC4)n(Cc4ccc(O)c(OC)c4)c3C[C@H]2CN1C(=O)c1ccccc1`?
Casp7 inh: inactive; Casp1 inh: inactive; Tau fil binding: inactive; DNA Pol III inh: inactive

How did Nc1cc(N)cc(-c2nc3ccccc3[nH]2)c1 do in these assays?
Casp7 inh: inactive; Casp1 inh: inactive; Tau fil binding: 6.3µM; DNA Pol III inh: inactive; 15-hLO inh: inactive

How did COc1ccc(-c2cc(C(=O)N/N=C\c3cc(OC)c(OC)c(OC)c3)[nH]n2)cc1 do in these assays?
Casp7 inh: inactive; Casp1 inh: inactive; 15-hLO inh: inactive

Results for CC(=O)Nc1ccc(S(=O)(=O)c2c(N)n(CCN3CCOCC3)c3nc4ccccc4nc23)cc1 ?
Casp7 inh: inactive; Casp1 inh: inconclusive; Tau fil binding: inactive; DNA Pol III inh: inactive; 15-hLO inh: inconclusive

How did CCS(=O)(=O)Nc1cc(-c2nc3cccnc3s2)ccc1C do in these assays?
Casp7 inh: inactive; Casp1 inh: inactive; Tau fil binding: inactive; DNA Pol III inh: inactive; 15-hLO inh: inactive

Results for Cc1cc(C)c2cc(C#N)c(SCC(=O)NCc3ccco3)nc2c1 ?
Casp7 inh: inactive; Casp1 inh: inactive; Tau fil binding: 20µM; DNA Pol III inh: inactive; 15-hLO inh: inconclusive

Results for CCSc1nnc(-c2ccccc2N)c(=O)[nH]1 ?
Casp7 inh: inactive; Casp1 inh: inactive; Tau fil binding: inactive; DNA Pol III inh: inactive; 15-hLO inh: inactive

How did CCN(C(=O)CN1CCCc2ccccc21)c1c(N)n(Cc2ccccc2)c(=O)[nH]c1=O do in these assays?
Casp7 inh: inactive; Casp1 inh: inactive; Tau fil binding: inactive; DNA Pol III inh: inactive; 15-hLO inh: inactive

Results for CCCOc1ccccc1-c1nc2n[nH]nc2c(=O)[nH]1 ?
Casp7 inh: inactive; Casp1 inh: inactive; Tau fil binding: inconclusive; DNA Pol III inh: inactive; 15-hLO inh: 15.8µM!

Results for CO[C@@H]1/C=C\O[C@@]2(C)Oc3c(C)c(O)c4c(c3C2=O)C(=N[C@H]2CC[C@H](O)O[C@@H]2C)C=C(NC(=O)/C(C)=C\C(=O)[C@@H]2C[C@@H]2[C@@H](O)[C@H](C)[C@@H](O)[C@H](C)[C@H](OC(C)=O)[C@@H]1C)C4=O ?
Casp7 inh: inactive[11.5 µM]; Casp1 inh: inactive[11.5 µM]; Tau fil binding: inactive[11.4 µM]; DNA Pol III inh: inactive[11.4 µM]; 15-hLO inh: 2µM

Results for Cc1ccc(C2=C(Cl)C(=O)C(c3ccc(C)cc3)=C(Cl)C2=O)cc1 ?
Casp7 inh: inactive[11.5 µM]; Casp1 inh: inactive[11.5 µM]; Tau fil binding: inactive[11.4 µM]; DNA Pol III inh: inactive[11.4 µM]; 15-hLO inh: inconclusive

Results for Cc1cccc(S(=O)(=O)c2c(N)n(Cc3ccco3)c3nc4ccccc4nc23)c1 ?
Casp7 inh: inconclusive; Tau fil binding: inactive; DNA Pol III inh: inactive; 15-hLO inh: inconclusive

What do the screens show for `COc1ccc(Nc2ncccc2C(=O)Nc2ccccc2)cc1`?
Casp7 inh: inactive; Casp1 inh: inactive; Tau fil binding: 20µM; DNA Pol III inh: inactive; 15-hLO inh: inactive

What do the screens show for `Nc1ccccc1-c1nnc(SCc2ccccc2F)[nH]c1=O`?
Casp7 inh: inactive; Casp1 inh: inactive; Tau fil binding: 15.8µM; DNA Pol III inh: inactive; 15-hLO inh: inactive

Results for CCC(c1nnc(SCC(=O)Nc2ccc(C(=O)Nc3ccccc3OC)cc2)o1)N(C)C (stereo unspecified) ?
Casp7 inh: inactive; Casp1 inh: inactive; Tau fil binding: 20µM; DNA Pol III inh: inactive; 15-hLO inh: inactive

What do the screens show for `C/C(CC/C(C)=N/O)=N/O`?
Casp7 inh: inactive[11.5 µM]; Casp1 inh: inactive[11.5 µM]; Tau fil binding: inactive[11.4 µM]; DNA Pol III inh: inactive[11.4 µM]; 15-hLO inh: inactive[11.4 µM]

Results for CCOC(=O)c1sc(NC(=O)CSc2nc(-c3ccco3)cc(C(F)(F)F)n2)c(C#N)c1C ?
Casp7 inh: inactive; Casp1 inh: inactive; Tau fil binding: inactive; DNA Pol III inh: inactive; 15-hLO inh: inactive

Results for O=c1c2c([nH]c3ccccc13)C(=C1CCCC1)CC2 ?
Casp7 inh: inconclusive; Casp1 inh: inactive; 15-hLO inh: 20µM

Results for O=C(Nc1ccc(Nc2ccccc2)cc1)c1ccco1 ?
Casp7 inh: inactive; Casp1 inh: inactive; Tau fil binding: 20µM; DNA Pol III inh: inactive; 15-hLO inh: inactive

How did CCOC(=O)C1CCCN(C(=O)c2cnn3c(C(F)(F)F)cc(-c4ccccc4)nc23)C1 (stereo unspecified) do in these assays?
Casp7 inh: inactive; Casp1 inh: inactive; Tau fil binding: 12.6µM; DNA Pol III inh: inactive; 15-hLO inh: inactive

Screening data (PubChem)
